# About 1,200 (0.92%) of roughly 130,000 compounds were called active. Inconclusive results (about 3%) are left out. Calls follow the shape of the dose curve; as a rule, active = well fitted cell-killing curve with a large enough effect; inconclusive = small, poorly fitted or top-dose-only effect; inactive = no such curve, though single readings can be large or run the other way. The list comes from a sample in which actives are over-represented; it also holds similar structures and randomly drawn compounds.
# Assay: qHTS Screen for Compounds that Selectively Target Cancer Cells with p53 Mutations: Cytotoxicity of p53ts Cells at the Permissive Temperature; also: nearly all actives have a fitted effect of over 55% in size;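 as to activity change, negative = cytotoxicity: 0% = DMSO and -100% = full killing by reference compound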
# Details: H1299-p53A138V at 32C, ATP luminescence viability, 24 h; series mostly up to 46.1 µM; activity change, negative = cytotoxicity: at the top concentration
# Source text: NIH Chemical Genomics Center [NCGC] NIH Molecular Libraries Screening Centers Network [MLSCN] MLSCN Grant: 1 X01 MH079844-01 Assay Submitter (PI): Dr. SUN, YI, University of Michigan NCGC Assay Overview: Synthetic Lethal Screen for Compounds to Kill Cancer Cells with p53 Mutation. Tumor suppressor gene p53 serves as a major cellular barrier against tumorigenesis. […] The goal of this screening is to identify small molecule probes that selectively kill cancer cells with mutations in p53. This screening was carried out using two lines of H1299 lung cancer cells. The H1299-p53 A138V line express a temperature sensitive p53 mutant (p53ts) in which the mutant p53 protein (A138V) is in the mutant confirmation when grown at 39C (the nonpermissive temperature) and in the wild type conformation when grown at 32C (the permissive temperature). A H1299-neo line (p53 null) grown at both 39C and 32C were used as counter-screens to filter out false positive associated with temperature shifting. The small molecular compounds that selectively target mutant p53-containing cancer cells were selected as candidate probes for further study. A cytotoxicity assay based on the measurement of ATP contents in cells was used in this screen. Concentration-responses of all the compounds in the library collection were determined in qHTS using the cell lines and temperature conditions as above.
# NCGC Assay Protocol Summary: Both the H1299-p53A138V and H1299-neo cell lines were provided by Dr.Yi Sun, a PI at the University Michigan. The cells were maintained and cultured at 37C. The resuspended frozen cells were used to plate the cells in the 1536-well assay plates at a density of 600 cells per well in 5 ul medium. The assay plates with the cells were incubated at 37C for 16 to 30 hours before the experiments. The library compounds in DMSO solution were added to the cells in assay plates and incubated 24 hours at 39C (for mutant p53 conformation) or 32C (for normal p53 conformation as control). An ATP_lite assay kit (PerkinElmer) was used to determine the cell viability. Tomaxifen (100uM) was used as the positive control for cell killing. Data were normalized to the controls for basal activity (DMSO only) and 100% killing (100uM tamoxifen). AC50 values were determined from concentration-response data modeled with the standard Hill equation. P53 assay protocol: 1. Reagent; 5 uL H1299-p53A138V or H1299-neo cell cells/well 2. Time; overnight; 37C incubation 3. Compounds; 23 nL; 5.9 nM to 46 uM 4. Controls; 23 nL; Tamoxifen 100 uM 5. Time; 24 hr; 37C incubation 6. Reagent; 3 uL; ATP_Lite reagent 7. Time; 20 min; Room Temperature 8. Detection; Luminescence; Viewlux plate reader Keywords: p53, synthetic lethal, cancer, cell viability, cytotoxicity, H1299 cell line, luminescence, MLSMR, MLSCN, NIH Roadmap, qHTS, NCGC
# Potency is read from the fitted curve at half-maximal effect.
Compound,"activity change, negative = cytotoxicity",Potency
O=C(Cn1c(=O)nc(-c2ccccc2)c2cc(Cl)ccc21)NCc1ccc(Cl)cc1,,10 µM (active)
CCc1ccc2oc(-c3ccc(NC(=O)c4cc5ccccc5o4)cc3)nc2c1,-9.08% (inactive),
CC(C)c1ccc(NC(=O)CN(C)S(=O)(=O)c2ccc3c(c2)c(=O)n(C)c(=O)n3C)cc1,-1.91% (inactive),
O=C(NC1CCCCC1)c1ccc(Cn2c(SCc3ccccc3)nc3cccnc32)cc1,-24.1% (inactive),
O=C1Nc2c(Br)cc(Br)cc2C1(O)N1CCOCC1 (stereo not drawn),,12.6 µM (active)
Cc1cc(=O)c2cc(C(=O)Nc3cccc(C)c3C)ccc2[nH]1,1.75% (inactive),
NC(=O)c1ccccc1NC(=O)c1ccccc1F,-1.7% (inactive),
COc1ccc(-c2cc3ccc(OCc4nn[nH]n4)cc3oc2=O)cc1,,10 µM (active)
CCC(=O)NC(=Nc1nc2ccccc2s1)NC(=O)CC,,15.8 µM (active)
CCOc1ccc(C(=O)/C=C/c2cn(CC(O)CN3CCCCCC3)c3ccccc23)cc1 (stereo not drawn),-24.6% (inactive),
COc1ccc(-c2nnc(SCC(=O)Nc3ccc(C(C)C)cc3)nc2-c2ccc(OC)c(OC)c2)cc1OC,19.3% (inactive),
COc1ccccc1CNC(=O)C(=O)NCC(c1cccs1)S(=O)(=O)c1cccs1 (stereo not drawn),-2.8% (inactive),
CCN(CCCCOC(=O)c1ccc(OC)c(OC)c1)C(C)Cc1ccc(OC)cc1 (stereo not drawn),-4.52% (inactive),
COc1ccc(-c2cc(-c3nc(-c4cc(OC)c(OC)c(OC)c4)no3)[nH]n2)c(OC)c1,-4.57% (inactive),
CCn1c(=O)c2cc(C(=O)NCCc3ccc(Cl)cc3)sc2c2ccccc21,4.45% (inactive),
O=C(c1ccc(Cl)cc1)n1nc(-c2cccnc2)nc1NCc1ccc(F)cc1,12.6% (inactive),
COc1ccc2nc(Nc3nc4cc5c(cc4s3)OCCO5)sc2c1,-17.9% (inactive),
COc1ccc(-c2nc3sc(CCNS(=O)(=O)c4ccc(F)c(C)c4)c(C)n3n2)cc1,-7.31% (inactive),
Cc1ccc(NC(=O)c2nc(S(=O)(=O)Cc3cccc(C)c3)ncc2Cl)cc1,,17.8 µM (active)
Cc1cc(C)c2c(n1)nn1c(N3CCOCC3)cc(C)nc21,10.3% (inactive),
CC(C)(C)c1ccc(C(=O)NCC(c2ccc(Cl)cc2)N2CCOCC2)cc1 (stereo not drawn),16.9% (inactive),
CN(C)c1ccc(-c2nc(NCCN3CCOCC3)c3ccccc3n2)cc1,,12.6 µM (active)
CC(=O)Nc1ccc(NC(=O)c2cc3sccc3n2Cc2ccc(F)cc2)cc1,-24.9% (inactive),
O=C(Cn1c(=O)sc2ccccc21)Nc1nc2c(s1)CCCC2,-2.62% (inactive),
CCc1ccc(NC(=O)c2cc(S(=O)(=O)N3CCCC(C)C3)cn2C)cc1 (stereo not drawn),-1.68% (inactive),
COc1ccc(C(=O)Nc2nncs2)c(OC)c1,-22% (inactive),
COc1ccc(CNC(=O)CC2Oc3ccc(C)cc3NC2=O)cc1 (stereo not drawn),9.45% (inactive),
O=C(NCc1ccc2c(c1)CCN2C(=O)c1ccccc1)Nc1cc(F)ccc1F,3.25% (inactive),

# Reference: PubChem BioAssay AID924 (National Center for Advancing Translational Sciences (NCATS), 2007)
